Source: PubChem BioAssay (EPA / NIEHS)
The source made the active and inactive calls. The calls were made as follows: active = hit-call score of the fitted dose curve at least 0.9, where 1 is the maximum; inactive = score below 0.9.

Experiments:
[1] = molecular target: Bile acid receptor (Homo sapiens) (UniProt Q96RI1); experiment: ATG_IR1_CIS: Attagene CIS-FACTORIAL HepG2 Assay for human Nuclear Receptor Subfamily 1 Group H Member 4 (NR1H4), IR1 submotif (AID 2282946); conditions: IR1 reporter transcription, actives raise or lower the signal
Chain of Bile acid receptor (Homo sapiens) (Q96RI1 whole entry, looked up): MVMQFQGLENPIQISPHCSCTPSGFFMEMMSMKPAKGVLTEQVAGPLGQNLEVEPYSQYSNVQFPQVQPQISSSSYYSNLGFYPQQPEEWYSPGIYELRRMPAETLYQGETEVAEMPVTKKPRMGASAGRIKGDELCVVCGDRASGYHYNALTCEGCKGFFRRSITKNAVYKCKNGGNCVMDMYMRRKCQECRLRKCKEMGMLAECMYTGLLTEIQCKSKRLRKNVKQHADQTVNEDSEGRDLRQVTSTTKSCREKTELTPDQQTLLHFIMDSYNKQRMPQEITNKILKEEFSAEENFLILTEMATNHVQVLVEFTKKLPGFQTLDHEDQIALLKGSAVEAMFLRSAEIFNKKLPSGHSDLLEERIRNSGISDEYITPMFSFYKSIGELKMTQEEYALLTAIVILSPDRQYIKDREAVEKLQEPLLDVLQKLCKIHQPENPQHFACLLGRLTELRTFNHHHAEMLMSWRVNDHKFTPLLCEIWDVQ
Summary of the method: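 Transient MRTU transfection, HepG2; 24 h dosing; RNA → RT-PCR → 6-FAM primer extension → HpaI digest → capillary electrophoresis fluorescence. Gain/loss of signal fitted relative to DMSO.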

[2] = ATG_GRE_CIS: Attagene CIS-FACTORIAL HepG2 Assay for human Glucocorticoid Response Elements (GRE) (AID 2282947); conditions: HepG2 GRE cis-reporter, Attagene multiplex mRNA; actives raise or lower the signal
Summary of the method: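 HepG2 cells transiently transfected with multiple cis-promoter reporter units measure endogenous TF activity; 24 h compound exposure. Reporter mRNA quantified by RT-PCR, FAM labelling, HpaI digestion and capillary electrophoresis; bidirectional fit vs DMSO baseline.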

[3] = ATG_ISRE_CIS: Attagene CIS-FACTORIAL HepG2 Assay for human Interferon Regulatory Factor 1 (IRF1) binding to an Interferon-Stimulated Response Element (ISRE) (AID 2282948); conditions: HepG2 ISRE cis-reporter (Attagene), mRNA transcription readout; actives raise or lower the signal
Summary of the method: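 Transfected HepG2 (multiple reporter transcription units, cis elements) dosed 24 h. RNA → oligo(dT) RT → PCR → 6-FAM primer extension → HpaI → CE. DMSO = negative control/baseline.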

[4] = ATG_M_32_CIS: Attagene CIS-FACTORIAL HepG2 Assay for M32 Transcription Factor (Internal Marker) (AID 2282949); conditions: HepG2 Attagene cis-factorial M32 reporter, mRNA; actives raise or lower the signal;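 also: background control marker of the multiplexed CIS panel rather than a real target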
Summary of the method: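 Following 24 h chemical exposure of HepG2 cells transiently expressing cis-promoter reporter constructs, reporter transcript levels were determined by RT-PCR with fluorescent labelling and capillary electrophoresis, then fitted bidirectionally against DMSO.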

[5] = ATG_M_06_CIS: Attagene CIS-FACTORIAL HepG2 Assay for M06 Transcription Factor (Internal Marker) (AID 2282950); conditions: HepG2 Attagene CIS-FACTORIAL M06 internal marker reporter; actives raise or lower the signal
Summary of the method: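 Cells (HepG2, transiently carrying cis-driven reporter units) receive chemical for 24 h before RNA isolation. Reporter cDNA is PCR-amplified, FAM-labelled by primer extension, HpaI-digested and sized on a capillary analyser.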

[6] = molecular target: Hypoxia-inducible factor 1-alpha (Homo sapiens) (UniProt Q16665); experiment: ATG_HIF1a_CIS: Attagene CIS-FACTORIAL HepG2 Assay for human Hypoxia Inducible Factor 1 (HIF1A) (AID 2282951); conditions: HepG2 Attagene cis-factorial HIF1a reporter transcription; actives raise or lower the signal
Chain of Hypoxia-inducible factor 1-alpha (Homo sapiens) (Q16665 whole entry, looked up): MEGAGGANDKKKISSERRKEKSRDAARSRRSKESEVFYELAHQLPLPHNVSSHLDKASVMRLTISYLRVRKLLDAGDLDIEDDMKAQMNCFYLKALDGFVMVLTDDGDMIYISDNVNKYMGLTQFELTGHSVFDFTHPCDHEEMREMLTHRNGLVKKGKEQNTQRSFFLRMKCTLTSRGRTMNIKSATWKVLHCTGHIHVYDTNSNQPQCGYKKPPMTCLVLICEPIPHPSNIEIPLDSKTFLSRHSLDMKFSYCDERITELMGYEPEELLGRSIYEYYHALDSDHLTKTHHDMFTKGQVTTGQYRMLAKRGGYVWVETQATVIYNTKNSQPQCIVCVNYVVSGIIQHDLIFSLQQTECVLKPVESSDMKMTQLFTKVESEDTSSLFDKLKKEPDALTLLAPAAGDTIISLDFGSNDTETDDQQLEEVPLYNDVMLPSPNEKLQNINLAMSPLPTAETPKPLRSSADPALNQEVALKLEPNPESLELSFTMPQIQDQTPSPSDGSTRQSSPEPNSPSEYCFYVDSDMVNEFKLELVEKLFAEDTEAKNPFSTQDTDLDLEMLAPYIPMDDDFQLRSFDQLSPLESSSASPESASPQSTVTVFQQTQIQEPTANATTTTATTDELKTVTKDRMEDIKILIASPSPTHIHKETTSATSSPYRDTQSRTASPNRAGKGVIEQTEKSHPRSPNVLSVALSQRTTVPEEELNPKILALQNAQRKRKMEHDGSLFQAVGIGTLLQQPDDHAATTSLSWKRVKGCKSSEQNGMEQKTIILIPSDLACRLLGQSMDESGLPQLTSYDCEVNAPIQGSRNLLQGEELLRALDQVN
Summary of the method: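 Dosed 24 h, transfected HepG2 cells yielded total RNA whose reporter transcripts were RT-PCR-amplified and sized by capillary electrophoresis using fluorescent labelling; DMSO defined baseline, with gain and loss of signal both fitted.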

[7] = molecular target: Hepatocyte nuclear factor 6 (Homo sapiens) (UniProt Q9UBC0); experiment: ATG_HNF6_CIS: Attagene CIS-FACTORIAL HepG2 Assay for human Hepatocyte Nuclear Factor 6 (HNF6) (AID 2282952); conditions: HepG2 Attagene cis-factorial HNF6 reporter transcription; actives raise or lower the signal
Chain of Hepatocyte nuclear factor 6 (Homo sapiens) (Q9UBC0 whole entry, looked up, the tested form may be a part): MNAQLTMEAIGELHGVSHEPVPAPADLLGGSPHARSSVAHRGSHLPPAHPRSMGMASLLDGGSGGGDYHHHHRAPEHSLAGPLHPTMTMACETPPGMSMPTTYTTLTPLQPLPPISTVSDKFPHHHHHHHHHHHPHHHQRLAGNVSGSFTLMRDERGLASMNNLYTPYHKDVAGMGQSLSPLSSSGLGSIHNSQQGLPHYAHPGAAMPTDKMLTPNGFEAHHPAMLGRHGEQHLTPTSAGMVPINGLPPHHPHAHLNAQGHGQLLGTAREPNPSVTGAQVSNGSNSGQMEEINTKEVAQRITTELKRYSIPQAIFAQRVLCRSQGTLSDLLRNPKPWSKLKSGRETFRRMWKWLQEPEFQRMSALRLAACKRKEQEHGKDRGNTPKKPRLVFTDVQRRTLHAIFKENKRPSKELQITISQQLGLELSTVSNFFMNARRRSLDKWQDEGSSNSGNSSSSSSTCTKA
Summary of the method: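 HepG2 cells transiently transfected with cis-element-driven multiplexed reporter units measuring endogenous transcription factor activity. After 24 h exposure, reporter mRNA quantified by RT-PCR, FAM-labelled fragments and capillary electrophoresis; bidirectional fitting versus DMSO.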

[8] = molecular target: Heat shock factor protein 1 (Homo sapiens) (UniProt Q00613); experiment: ATG_HSE_CIS: Attagene CIS-FACTORIAL HepG2 Assay for human Heat Shock Transcription Factor 1 (HSE) (AID 2282953); conditions: HepG2 HSE cis-reporter, Attagene RNA transcription; actives raise or lower the signal
Chain of Heat shock factor protein 1 (Homo sapiens) (Q00613 whole entry, looked up): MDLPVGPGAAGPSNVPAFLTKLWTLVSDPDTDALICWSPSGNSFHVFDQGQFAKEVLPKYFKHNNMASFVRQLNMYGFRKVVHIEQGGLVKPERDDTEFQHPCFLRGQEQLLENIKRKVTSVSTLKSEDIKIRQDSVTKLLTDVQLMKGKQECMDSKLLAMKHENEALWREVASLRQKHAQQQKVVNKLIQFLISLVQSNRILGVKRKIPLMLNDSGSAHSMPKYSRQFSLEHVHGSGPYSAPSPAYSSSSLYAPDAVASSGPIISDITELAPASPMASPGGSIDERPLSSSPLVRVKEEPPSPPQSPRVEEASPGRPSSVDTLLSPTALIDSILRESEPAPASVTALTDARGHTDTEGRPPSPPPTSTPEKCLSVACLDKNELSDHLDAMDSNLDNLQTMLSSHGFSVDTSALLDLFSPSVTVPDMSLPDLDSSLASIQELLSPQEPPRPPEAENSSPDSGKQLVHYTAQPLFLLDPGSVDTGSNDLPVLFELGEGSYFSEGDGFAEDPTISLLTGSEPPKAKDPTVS
Summary of the method: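 Liver-derived HepG2 cells carry transiently introduced multiple reporter units governed by cis promoters. Reporter RNA measured 24 h post-dose through reverse transcription, PCR amplification, fluorescent labelling and capillary electrophoresis, normalised to DMSO.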

[9] = ATG_MRE_CIS: Attagene CIS-FACTORIAL HepG2 Assay for human Metal Responsive Element (MRE) (AID 2282954); conditions: HepG2 MRE cis-reporter transcription, Attagene multiplex; actives raise or lower the signal
Summary of the method: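 HepG2 cells transiently transfected with multiple cis-element reporter units measure endogenous MTF1-driven transcription. After 24 h compound exposure, reporter mRNA is quantified by RT-PCR with 6-FAM labelling, HpaI digestion and capillary electrophoresis; bidirectional fits versus DMSO.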

[10] = ATG_PBREM_CIS: Attagene CIS-FACTORIAL HepG2 Assay for human Phenobarbital-responsive Enhancer Module (PBREM) (AID 2282955); conditions: HepG2 PBREM cis-reporter, Attagene multiplexed transcription; actives raise or lower the signal
Summary of the method: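 Transfected liver-derived HepG2 cells exposed 24 h; PBREM reporter transcript quantified via RT-PCR and capillary electrophoresis, with activity in either direction referenced to DMSO.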

[11] = molecular target: Paired box protein Pax-6 (Homo sapiens) (UniProt P26367); experiment: ATG_Pax6_CIS: Attagene CIS-FACTORIAL HepG2 Assay for human Paired Box 6 (PAX6) (AID 2282956); conditions: HepG2 CIS-FACTORIAL PAX6 reporter transcription, RNA readout; actives raise or lower the signal
Chain of Paired box protein Pax-6 (Homo sapiens) (P26367 whole entry, looked up): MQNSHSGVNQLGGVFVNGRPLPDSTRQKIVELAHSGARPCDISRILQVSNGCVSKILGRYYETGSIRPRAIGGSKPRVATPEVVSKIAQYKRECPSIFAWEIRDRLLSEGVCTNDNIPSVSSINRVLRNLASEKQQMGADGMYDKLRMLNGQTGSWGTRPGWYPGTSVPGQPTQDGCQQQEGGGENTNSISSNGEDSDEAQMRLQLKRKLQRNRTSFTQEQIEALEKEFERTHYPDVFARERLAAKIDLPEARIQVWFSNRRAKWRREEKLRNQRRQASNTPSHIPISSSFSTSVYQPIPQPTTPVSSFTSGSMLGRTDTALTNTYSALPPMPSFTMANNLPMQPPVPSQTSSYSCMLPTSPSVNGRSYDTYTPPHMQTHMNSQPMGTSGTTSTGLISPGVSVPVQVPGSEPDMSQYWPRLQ
Summary of the method: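 Transient MRTU transfection of HepG2 → compound exposure 24 h → TriZol RNA, oligo(dT) RT → PCR, 6-FAM primer extension, HpaI cut → capillary electrophoresis; activity fitted both directions against DMSO.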

[12] = ATG_PXRE_CIS: Attagene CIS-FACTORIAL HepG2 Assay for human Pregnane X Receptor Element (PXRE) (AID 2282957); conditions: HepG2 Attagene CIS-FACTORIAL PXRE reporter, mRNA; actives raise or lower the signal
Summary of the method: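 HepG2 cells transiently transfected with cis-element-driven multiplexed reporter units; after 24 h chemical exposure, reporter mRNA measured by RT-PCR, 6-FAM labelling, HpaI digestion and capillary electrophoresis. Bidirectional fitting relative to DMSO.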

[13] = ATG_RORE_CIS: Attagene CIS-FACTORIAL HepG2 Assay for human RAR-related Orphan Receptor Element (RORE) (AID 2282959); conditions: HepG2 Attagene cis-factorial RORE reporter, mRNA; actives raise or lower the signal
Summary of the method: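 Transiently transfected HepG2 reporter cells were treated 24 h. Reporter transcripts were detected by RT-PCR and capillary electrophoresis, with bidirectional fitting against DMSO.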

[14] = ATG_Sox_CIS: Attagene CIS-FACTORIAL HepG2 Assay for human SRY-box transcription factor (SOX) (AID 2282960); conditions: HepG2 Attagene cis-factorial SOX reporter, mRNA; actives raise or lower the signal
Summary of the method: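 Gain- or loss-of-signal endpoint, fitted bidirectionally with DMSO as negative control. Based on reporter mRNA from transfected HepG2 cells harvested 24 h post-treatment and quantified via RT-PCR and capillary electrophoresis.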

[15] = molecular target: Transcription factor Sp1 (Homo sapiens) (UniProt P08047); experiment: ATG_Sp1_CIS: Attagene CIS-FACTORIAL HepG2 Assay for human Specificity Protein 1 (Sp1) (AID 2282961); conditions: HepG2 Sp1 cis-reporter transcription, actives raise or lower the signal
Chain of Transcription factor Sp1 (Homo sapiens) (P08047 whole entry, looked up, the tested form may be a part): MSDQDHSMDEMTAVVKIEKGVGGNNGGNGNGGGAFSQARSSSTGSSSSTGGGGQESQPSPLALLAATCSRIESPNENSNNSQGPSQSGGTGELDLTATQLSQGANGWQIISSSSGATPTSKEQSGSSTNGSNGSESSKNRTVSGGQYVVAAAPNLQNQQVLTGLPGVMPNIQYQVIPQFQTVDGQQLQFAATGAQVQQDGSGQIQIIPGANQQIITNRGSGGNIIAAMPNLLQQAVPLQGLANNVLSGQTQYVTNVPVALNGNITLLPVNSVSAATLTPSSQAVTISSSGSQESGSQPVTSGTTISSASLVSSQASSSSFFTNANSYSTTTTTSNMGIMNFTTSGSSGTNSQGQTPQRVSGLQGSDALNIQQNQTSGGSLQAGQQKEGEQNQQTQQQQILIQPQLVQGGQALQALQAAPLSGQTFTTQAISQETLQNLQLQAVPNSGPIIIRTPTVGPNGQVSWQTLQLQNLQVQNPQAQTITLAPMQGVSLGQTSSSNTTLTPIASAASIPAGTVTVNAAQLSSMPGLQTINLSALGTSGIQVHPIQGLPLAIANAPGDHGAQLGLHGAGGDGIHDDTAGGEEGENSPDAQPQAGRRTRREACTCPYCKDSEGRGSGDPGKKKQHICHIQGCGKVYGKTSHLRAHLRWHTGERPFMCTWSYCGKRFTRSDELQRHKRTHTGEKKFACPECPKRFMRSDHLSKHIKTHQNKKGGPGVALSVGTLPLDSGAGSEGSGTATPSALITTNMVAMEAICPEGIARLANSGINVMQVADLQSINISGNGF
Summary of the method: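 Endpoint reflects endogenous Sp1 transcriptional activity, not an exogenous fusion protein: HepG2 cells with transfected cis-regulated reporters, 24 h dosing, RT-PCR/capillary electrophoresis mRNA read-out, DMSO-normalised bidirectional fit.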

[16] = ATG_SREBP_CIS: Attagene CIS-FACTORIAL HepG2 Assay for human Sterol Regulatory Element Binding (SREBP) (AID 2282962); conditions: HepG2 Attagene cis-factorial SREBP reporter, mRNA; actives raise or lower the signal
Summary of the method: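 Transfected HepG2 (cis-regulated reporter library, endogenous TFs) → compound 24 h → total RNA → oligo(dT) RT → reporter-specific PCR → FAM primer extension, HpaI cut → CE fluorescence. Fit bidirectional vs DMSO.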

[17] = molecular target: Signal transducer and activator of transcription 3 (Homo sapiens) (UniProt P40763); experiment: ATG_STAT3_CIS: Attagene CIS-FACTORIAL HepG2 Assay for human Signal Transducer and Activator of Transcription 3 (STAT3) (AID 2282963); conditions: HepG2, Attagene cis-factorial STAT3 reporter transcription; actives raise or lower the signal
Chain of Signal transducer and activator of transcription 3 (Homo sapiens) (P40763 whole entry, looked up): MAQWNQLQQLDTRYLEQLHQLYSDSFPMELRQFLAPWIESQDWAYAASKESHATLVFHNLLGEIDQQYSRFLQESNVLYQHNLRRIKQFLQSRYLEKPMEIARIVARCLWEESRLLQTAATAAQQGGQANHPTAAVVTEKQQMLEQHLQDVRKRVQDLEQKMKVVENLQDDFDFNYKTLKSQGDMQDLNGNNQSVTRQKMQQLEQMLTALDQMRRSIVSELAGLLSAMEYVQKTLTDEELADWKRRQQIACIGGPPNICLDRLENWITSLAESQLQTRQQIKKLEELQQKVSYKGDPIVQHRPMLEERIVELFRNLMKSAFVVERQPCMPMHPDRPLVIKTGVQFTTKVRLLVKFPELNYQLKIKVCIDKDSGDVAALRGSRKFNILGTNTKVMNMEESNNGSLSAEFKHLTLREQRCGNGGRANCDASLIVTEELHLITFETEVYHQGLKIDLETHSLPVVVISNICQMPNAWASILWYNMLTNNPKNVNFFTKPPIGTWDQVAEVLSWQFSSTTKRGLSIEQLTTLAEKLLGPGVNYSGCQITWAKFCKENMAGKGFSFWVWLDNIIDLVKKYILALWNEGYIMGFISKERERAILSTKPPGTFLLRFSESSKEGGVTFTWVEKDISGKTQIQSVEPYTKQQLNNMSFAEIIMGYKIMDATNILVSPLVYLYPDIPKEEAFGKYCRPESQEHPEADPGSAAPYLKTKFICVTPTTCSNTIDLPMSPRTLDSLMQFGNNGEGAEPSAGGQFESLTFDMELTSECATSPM
Summary of the method: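 HepG2 cells transiently transfected with cis-element-driven multiple reporter transcription units; after 24 h chemical exposure, reporter mRNA measured by RT-PCR, 6-FAM primer-extension labelling, HpaI digestion and capillary electrophoresis. Bidirectional fitting versus DMSO baseline.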

[18] = ATG_TA_CIS: Attagene CIS-FACTORIAL HepG2 Assay for human TA Basal Promoter (AID 2282964); conditions: HepG2 Attagene CIS-factorial TA basal promoter reporter; actives raise or lower the signal
Summary of the method: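 Background internal-marker endpoint from a 52-component HepG2 cis-reporter panel. Cells treated 24 h; reporter transcripts quantified via RT-PCR and CE fluorescence against DMSO baseline.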

[19] = ATG_TCF_b_cat_CIS: Attagene CIS-FACTORIAL HepG2 Assay for human T-Cell-Factor with beta-catenin (TCF/b-cat) (AID 2282965); conditions: HepG2 TCF/beta-catenin cis-reporter transcription, actives raise or lower the signal
Summary of the method: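 HepG2 cells transiently transfected with multiple cis-promoter-regulated reporter transcription units, so endogenous transcription factor activity is measured. Reporter mRNA read 24 hours after dosing by RT-PCR, fluorescent labelling and capillary electrophoresis; bidirectional fitting against DMSO.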

[20] = ATG_PPRE_CIS: Attagene CIS-FACTORIAL HepG2 Assay for human Peroxisome Proliferator-activated Response Element (PPRE) (AID 2282958); conditions: HepG2 PPRE cis-element reporter, Attagene transcription factor profiling; actives raise or lower the signal
Summary of the method: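 Measured endpoint: PPRE-controlled reporter mRNA, detected by RT-PCR and capillary electrophoresis fluorescence, from transiently transfected HepG2 cells 24 h after dosing. Curves fitted in both directions using DMSO baseline.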

Measured: AC50

CCOC(=O)[C@H](C)O
active: [12] 27.2 µM
not listed: [20]
inactive: all other assays above

CC=C1CC2C=CC1C2 (centres undefined)
active: [9] 87.6 µM
not listed: [12] | [14] | [18]
inactive: all other assays above

C=C(C)CCO
active: [12] 5.16 µM
not listed: [10]
inactive: all other assays above

Cc1ccc(C2OC[C@@H]3OC(c4ccc(C)cc4)O[C@H]([C@H](O)CO)[C@@H]3O2)cc1 (some centres undefined)
active: [12] 12.9 µM
not listed: [10]
inactive: all other assays above
